Data from PMC12864922, “TDP-43 directly inhibits mRNA accumulation in neurites through modulation of mRNA stability”.
Over roughly 9,900 sequences, “r (bound/input frequency ratio)” has its median near 0.7; the highest 2% begin near 6.5. The sample as a whole holds a higher share of the highest values than the screen did.

B1: ENSMUSG00000031028.56|Tub|187:199;217:221 (ssRNA)
RNA: GGGAGUUCUACAGUCCGACGAUCGCUUCGAUAUCCGCAUGCUACCAAGGUCAACACACAUGCCCAGUCCUGGGUCAGUCCCCUGCUGCAGUGGUGUUAUCACACCGGAAAGCCUCUUCACCUGGAGGUACAGAGGGAGAGGAAGCACAAGCCUGGCUGCUGUGGCUCAGCCAUCCACUCAGCCUACGAGUCAGAGACAGUGGGUGUCCCGGGAAGCAGGGGUACAGUGACACACACACAUACUACAGGGCACUCAAGCUCAUACUAGAAAAAGCUCUGGUGGUCAGCAGAAAGCACUCCCACUCUCUUGCGGUCGCACUAGUGUGGAAUUCUCGGGUGUCAAGG
B2: ENSMUSG00000043670.83|Diras1 (ssRNA)
RNA: GGGAGUUCUACAGUCCGACGAUCGCUUCGAUAUCCGCAUGCUAAUCCCAGUCAGGCCCAGAGAGGUUACCUUGCCUCUCCAUCUCUGUCCCUGUGUGCCCAGCCAUGCCCACUGUCCCUGUCCCUCACAUUCUAUCACUGUGACCUCUGGGGAGUGCCCAUUGACCUCAUCUUCCUUCACUAAUAUCUUAUUUCUUUCACCUGAUCCUGUCCUUUCCCCGUGACCUCUGACCUGUGGCCUUCCCUGGGUCCAGAACACCCCUGUCCUCUCCUGUCUGCACACCAGGGUGGAUGGGCCCGAGGGCUCUUGCGGUCGCACUAGUGUGGAAUUCUCGGGUGUCAAGG
B3: ENSMUSG00000028439.194|Fam219a (ssRNA)
RNA: GGGAGUUCUACAGUCCGACGAUCGCUUCGAUAUCCGCAUGCUAAGCCUAUCUGUCCAGGGAACCAGAUUGGUGUCCGAGAUGAGGAAAUGGCUGUGGCCUGGGAAAUCAGUGAGAGGCCGCUUGGGAAUGAGAAUGCAGUGGACUGAAAGCACAGCCUGGCCAUCUGGAACCUGGGUUCUGGUCCCAGCCUCGGCAUUCUCCCUGAGCUCCUAAGCAAUUCCCAGGCUUCUCUAGGGCUUCAGUUCUCACAACUGGAAAAUAAAGAGUAGCUGACAUCACCGACAGAGUCUUUUCAUACCAGACUCUUGCGGUCGCACUAGUGUGGAAUUCUCGGGUGUCAAGG
B4: ENSMUSG00000031028.89|Tub (ssRNA)
RNA: GGGAGUUCUACAGUCCGACGAUCGCUUCGAUAUCCGCAUGCUAGUACAGGGCACUCAAGCUGUAUGUAGAAAAAGCUCUGGUGGUCAGCAGAAAGCACUCCCACUUCAAAAGGGCCCAUUAGGCCCAAAGGGGGUUAGGAGUGGUAGGGAUAGGUGCGUGGCAGGUCCCUGCUAGGAUUGCAGGGGCCUGGCCAUGUGUAUUAGCUGGAGGCUUAGAAUGCUAGCUCAUUUGUUGCUACAGAUUUGCCCAGUGCUUGCACACGUAAGAACCCAGCUCUCAAGGCCAAAUAUCUGAGUGGAUGGCUCUUGCGGUCGCACUAGUGUGGAAUUCUCGGGUGUCAAGG
B5: ENSMUSG00000034801.36|Sos2 (ssRNA)
RNA: GGGAGUUCUACAGUCCGACGAUCGCUUCGAUAUCCGCAUGCUAGCAGAAUUCAAGCCCUCUCUUACCAAAGCUGCCACCAAAGACUUACAAACGGGAGCUUUCCCACCCGCCACUGUAUAGACUGCCUCUGCUGGAAAAUGCAGAAACUCCUCAAUGACCUUGGCCAUAUGUAGUCAUUGACACUGGAAUAGUAUUUGUAAAGGUUUUUAAUUUAUUCAAAAAGACAUAGUAUUUUAGUACUUUUUACAGAAAUGCUACUGAUUAAAUAAGCUCUUAAGAAUUAGUAAACUUGUUGGAUGGCACUCUUGCGGUCGCACUAGUGUGGAAUUCUCGGGUGUCAAGG
B6: ENSMUSG00000043670.328|Diras1 (ssRNA)
RNA: GGGAGUUCUACAGUCCGACGAUCGCUUCGAUAUCCGCAUGCUAUAGCCAGCCCAGGGCCCCCACAGCUGCCACCUGCUCCCAAGCCCCGGGAGUGGCUCCUGGCUGGACAGGGGGUCACAGCCCUUUCUCAGGGACACACCCUGAUAGCACAAUCUCUGGGCCACCCCAGGCUUCUCCUGGCUGGCCUUGCCCAUCCUGGGGAGAACCGGGCUGGGUGGCAGGGGAGGCCGGAGCCCACCCUGGCUGCUGGCCAACCUGCCCAGGCAUCUCUGGUGCUGGGGACCCCGCCAGGCCUCGCUUGCCUCUUGCGGUCGCACUAGUGUGGAAUUCUCGGGUGUCAAGG
B7: ENSMUSG00000043670.175|Diras1 (ssRNA)
RNA: GGGAGUUCUACAGUCCGACGAUCGCUUCGAUAUCCGCAUGCUAAGUCCCUGUGUGCGGUGAUAGGACUAGUGGCUGCUGCCCUAGGGCUCUGACAGAAUCUGAGCCUCUUUGCUGGUCAUGUGUACUCUGGAGACUGUCCCCCAUGUCUGCCCUGAGUUACGGAGCCCCUGUGGUAUCUGCGAGACUGUCCAGGAGACUUGAGUGGCUCCUGGGCCUGUGUCCCACCCAGAUGAGGGUGACUUAGAAUUCUGUGUUUAUGUGCCUGUGUGUGUGGAUGGGUGUGUGUCUGUCUUGGGAUGGGGCUCUUGCGGUCGCACUAGUGUGGAAUUCUCGGGUGUCAAGG
B8: ENSMUSG00000043670.180|Diras1 (ssRNA)
RNA: GGGAGUUCUACAGUCCGACGAUCGCUUCGAUAUCCGCAUGCUACUGCUGCCCUAGGGCUCUGACAGAAUCUGAGCCUCUUUGCUGGUCAUGUGUACUCUGGAGACUGUCCCCCAUGUCUGCCCUGAGUUACGGAGCCCCUGUGGUAUCUGCGAGACUGUCCAGGAGACUUGAGUGGCUCCUGGGCCUGUGUCCCACCCAGAUGAGGGUGACUUAGAAUUCUGUGUUUAUGUGCCUGUGUGUGUGGAUGGGUGUGUGUCUGUCUUGGGAUGGGGUGUUCUUGCACCACUUUGUGUUCUUAGUGACUCUUGCGGUCGCACUAGUGUGGAAUUCUCGGGUGUCAAGG
B9: ENSMUSG00000043670.177|Diras1 (ssRNA)
RNA: GGGAGUUCUACAGUCCGACGAUCGCUUCGAUAUCCGCAUGCUACGGUGAUAGGACUAGUGGCUGCUGCCCUAGGGCUCUGACAGAAUCUGAGCCUCUUUGCUGGUCAUGUGUACUCUGGAGACUGUCCCCCAUGUCUGCCCUGAGUUACGGAGCCCCUGUGGUAUCUGCGAGACUGUCCAGGAGACUUGAGUGGCUCCUGGGCCUGUGUCCCACCCAGAUGAGGGUGACUUAGAAUUCUGUGUUUAUGUGCCUGUGUGUGUGGAUGGGUGUGUGUCUGUCUUGGGAUGGGGUGUUCUUGCACCCUCUUGCGGUCGCACUAGUGUGGAAUUCUCGGGUGUCAAGG
B10: ENSMUSG00000043670.182|Diras1 (ssRNA)
RNA: GGGAGUUCUACAGUCCGACGAUCGCUUCGAUAUCCGCAUGCUAGGCUCUGACAGAAUCUGAGCCUCUUUGCUGGUCAUGUGUACUCUGGAGACUGUCCCCCAUGUCUGCCCUGAGUUACGGAGCCCCUGUGGUAUCUGCGAGACUGUCCAGGAGACUUGAGUGGCUCCUGGGCCUGUGUCCCACCCAGAUGAGGGUGACUUAGAAUUCUGUGUUUAUGUGCCUGUGUGUGUGGAUGGGUGUGUGUCUGUCUUGGGAUGGGGUGUUCUUGCACCACUUUGUGUUCUUAGUGAGACCACAGUGUACUCUUGCGGUCGCACUAGUGUGGAAUUCUCGGGUGUCAAGG
B11: ENSMUSG00000043670.181|Diras1 (ssRNA)
RNA: GGGAGUUCUACAGUCCGACGAUCGCUUCGAUAUCCGCAUGCUACCCUAGGGCUCUGACAGAAUCUGAGCCUCUUUGCUGGUCAUGUGUACUCUGGAGACUGUCCCCCAUGUCUGCCCUGAGUUACGGAGCCCCUGUGGUAUCUGCGAGACUGUCCAGGAGACUUGAGUGGCUCCUGGGCCUGUGUCCCACCCAGAUGAGGGUGACUUAGAAUUCUGUGUUUAUGUGCCUGUGUGUGUGGAUGGGUGUGUGUCUGUCUUGGGAUGGGGUGUUCUUGCACCACUUUGUGUUCUUAGUGAGACCACCUCUUGCGGUCGCACUAGUGUGGAAUUCUCGGGUGUCAAGG
B12: ENSMUSG00000043670.176|Diras1 (ssRNA)
RNA: GGGAGUUCUACAGUCCGACGAUCGCUUCGAUAUCCGCAUGCUAUGUGUGCGGUGAUAGGACUAGUGGCUGCUGCCCUAGGGCUCUGACAGAAUCUGAGCCUCUUUGCUGGUCAUGUGUACUCUGGAGACUGUCCCCCAUGUCUGCCCUGAGUUACGGAGCCCCUGUGGUAUCUGCGAGACUGUCCAGGAGACUUGAGUGGCUCCUGGGCCUGUGUCCCACCCAGAUGAGGGUGACUUAGAAUUCUGUGUUUAUGUGCCUGUGUGUGUGGAUGGGUGUGUGUCUGUCUUGGGAUGGGGUGUUCUCUCUUGCGGUCGCACUAGUGUGGAAUUCUCGGGUGUCAAGG
B13: ENSMUSG00000031028.287|Tub (ssRNA)
RNA: GGGAGUUCUACAGUCCGACGAUCGCUUCGAUAUCCGCAUGCUAGGCUGGAUUGAUGUAAAUGGAAGUAGUACUUUAAGAAAGCUCUAGAUUUCCCAGGUUGGACACUCGACGAAAGGCACACCUGCUGCAGCAGGUUCUGACACACCUGAGCCAUACAUUGCCAUCAGAGAACCCUCAGCGAGGUAGCCUUUGUUUACAGUCUAGUUUCUAGAGGGCAGUAGGACUUCCAUGCUGGGGCUGGCCUAUCUCCUGAUGAAAGAUUACAGUGCCAUCUCCUUCCCAUAGUUCUGUGUCUGCCCUCCCUCUUGCGGUCGCACUAGUGUGGAAUUCUCGGGUGUCAAGG

The binders below were run against TDP-43 (Homo sapiens, UniProt Q13148 1-414) (assay: RNA Bind-n-Seq with designed 260-mer pool; 25 mM Tris-HCl, 150 mM KCl, 3 mM MgCl2, BSA (printed 500 mg/mL), 20 units/mL SUPERase IN; pH not stated; 500 nM RNA pool, 1 h, 4 C; TDP-43 5, 50, 500 nM; high values mean tight binding). Conditions: protein: recombinant; tags: SBP (GST cleaved off with PreScission; pGEX-GST-SBP).
TDP-43, sequence (Q13148 whole entry): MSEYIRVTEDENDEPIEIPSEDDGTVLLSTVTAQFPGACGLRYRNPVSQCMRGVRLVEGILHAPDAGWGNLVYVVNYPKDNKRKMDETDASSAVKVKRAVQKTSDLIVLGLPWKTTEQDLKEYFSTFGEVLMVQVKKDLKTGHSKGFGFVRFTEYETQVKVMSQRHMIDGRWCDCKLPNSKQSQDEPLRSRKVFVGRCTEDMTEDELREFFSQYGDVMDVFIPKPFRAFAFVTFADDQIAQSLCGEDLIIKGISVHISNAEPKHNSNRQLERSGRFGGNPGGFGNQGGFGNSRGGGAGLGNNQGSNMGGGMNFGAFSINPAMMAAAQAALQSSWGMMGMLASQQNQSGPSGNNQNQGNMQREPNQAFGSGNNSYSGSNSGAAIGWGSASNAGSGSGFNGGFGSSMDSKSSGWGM
Procedure, shortened: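 An in vitro-transcribed pool of 260-nt 3′ UTR oligos (500 nM) was incubated for 1 h at 4 °C with recombinant SBP-tagged TDP-43 at 5, 50 or 500 nM held on streptavidin beads. The buffer contained 25 mM Tris-HCl, 150 mM KCl, 3 mM MgCl2, BSA and SUPERase IN. Biotin-eluted bound RNA was sequenced, and binding, R, is each oligo's normalized read abundance in the bound sample over that in input.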

Row | Binder | binding signal
1 | B1 | 1.06 R (bound/input frequency ratio)
2 | B2 | 2.21 R (bound/input frequency ratio)
3 | B3 | 0.186 R (bound/input frequency ratio)
4 | B4 | 4.96 R (bound/input frequency ratio)
5 | B5 | 0.12 R (bound/input frequency ratio)
6 | B6 | 0.177 R (bound/input frequency ratio)
7 | B7 | 6.15 R (bound/input frequency ratio)
8 | B8 | 6.66 R (bound/input frequency ratio)
9 | B9 | 6.1 R (bound/input frequency ratio)
10 | B10 | 5.77 R (bound/input frequency ratio)
11 | B11 | 6.26 R (bound/input frequency ratio)
12 | B12 | 6.8 R (bound/input frequency ratio)
13 | B13 | 0.856 R (bound/input frequency ratio)
